Rows were chosen to be rich in hits. Some 9.4% of all compounds tested hit in one or more screens of this group.
SARS PLP yeast: qHTS of Yeast-based Assay for SARS-CoV PLP; S. cerevisiae expressing SARS-CoV PLpro, growth rescue; actives 0.19% (n = 330,000); Potency, µM (highest dose often 32.9 µM), for inactives: top-dose activity, positive = growth rescue, most hits filed as activators; AID 485353, 2010; calls by dose curve; also: 0% is about no effect; nearly all actives have a fitted effect of over 55% in size
AMA1 RON2 block: qHTS for Inhibitors of AMA1-RON; Towards Development of Antimalarial Drug Lead: Primary Screen; Plasmodium falciparum AMA1 (3D7) - RON2 peptide interaction; AlphaScreen AMA1-biotinylated RON2 peptide binding; Potency, µM (doses to about 58.2 µM), for inactives: top-dose activity change, negative = inhibition, actives largely listed as inhibitors; actives 0.2% (n = 360,000);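 also: 0% = vehicle wells and -100% = peptide control; nearly all actives have a fitted effect of over 45% in size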
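AMA1 (3D7) with his tag at 25 nM final met compounds first, then biotinylated RON2 peptide at 25 nM; detection used donor plus acceptor beads, 10 µg/mL apiece, read by AlphaScreen after 30 min at room temperature.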
Pf growth 48h: Primary qHTS for delayed death inhibitors of the malarial parasite plastid, 48 hour incubation; actives 5.9% (n = 310,000); Potency, µM (series often up to 28.7 µM), inactives show at the top dose activity change, negative = inhibition, actives largely listed as inhibitors; P. falciparum luciferase growth in erythrocytes, 48 h; AID 504832, 2011; also: % is scaled to controls: 0 for no effect and ±100 for the full control effect
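Read-out is firefly luciferase luminescence from an integrated reporter in P. falciparum, so falling signal marks reduced parasite growth. Infected erythrocytes were at 2% hematocrit and 0.1% parasitemia (final) in Albumax-supplemented RPMI 1640.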
Pf growth 96h: Primary qHTS for delayed death inhibitors of the malarial parasite plastid, 96 hour incubation; P. falciparum luciferase reporter growth, 96 h; Potency, µM (top dose mostly 28.7 µM), inactives show top-dose activity change, negative = inhibition, actives largely listed as inhibitors; actives 6.9% (n = 320,000); also: % is scaled to controls: 0 for no effect and ±100 for the full control effect
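Luminescence readout: decreased luciferase signal marks inhibited growth of reporter-expressing P. falciparum in infected red cells (2% hematocrit, 0.05% parasitemia final), exposed to compound two generations (96 h, 37 C, 5% CO2).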
Starred values were filed as active, the others as inactive; ? = inconclusive; / = not tested or not shown; ! = a repeat was not active; [ ] = another dose, or the depositor's remark. Unless noted, calls follow the shape of the dose curve; as a rule, active = well fitted curve in the direction sought with a large enough effect; inconclusive = small, poorly fitted or top-dose-only effect, or another doubt; inactive = no such curve, though single readings can be large; an effect the other way counts as inactive or inconclusive. Potency is read from the fitted curve at half-maximal effect.

SMILES	SARS PLP yeast	AMA1 RON2 block	Pf growth 48h	Pf growth 96h
O=C(CNC(=O)c1cccs1)NCC(=O)OCc1ccccc1Cl	8%	-2%	42%	71%
CCCC(=O)Nc1nnc(SCC(=O)N2C(C)CCCC2C)s1 (centres undefined)	0%	-2%	?	?
OC(c1ccccc1)(c1ccccc1)C1CN2CCC1CC2 (centres undefined)	8%	16%	?	12µM*!
Cc1cccc(OCC(=O)Nc2ccccc2-c2ccccc2)c1	-7%	5%	3%	0%
Cc1ccc(NC(=O)Cc2c[nH]c3ccccc23)cc1S(=O)(=O)N1CCCCCC1	15%	-7%	13µM*	12µM*
CCCCC1(Cc2ccc(OC)c([N+](=O)[O-])c2)C(=O)N(c2ccccc2)N(c2ccccc2)C1=O	-14%	-16%	1.5µM*	?
COc1ccc(C(=O)NCc2ccon2)cc1OC1CCN(C(C)C)CC1	5%	1%	24%	-28%
Cc1cccn2c(=O)c(C(=O)NCCCN3CC(C)CC(C)C3)c(O)nc12 (centres undefined)	-2%	-2%	2.1µM*	0.83µM*
COc1ccc(-c2cc(C(=O)Nc3ccc(S(N)(=O)=O)cc3)c3ccccc3n2)cc1OC	-1%	0%	6%	?
CCOC(=O)C(Cc1ccccc1)NC(=O)CCc1c(C)nc2nc(C)nn2c1C (centres undefined)	-4%	-12%	6%	7.4µM*
Clc1ccc2c(c1)CCc1cccnc1C2=C1CCNCC1	-7%	/	13µM*	?
CCOC(=O)c1ccc(N(CC2CO2)S(=O)(=O)c2ccc(C)cc2)cc1 (centres undefined)	/	17%	/	/
CCCCOc1ncnc2c1[nH]c1ccccc12	-25%	-17%	?	0%
Cc1nn(Cc2ccccc2Cl)c(C)c1C(=O)N(C)CC(=O)Nc1cccc(F)c1	-5%	30%	13µM*	?
COc1cccc(Nc2ccc(N3CCCCC3)cc2)c1OC	17%	/	4.7µM*	2.3µM*
CN(C)CCNC(=O)CNC(=S)N(Cc1ccccc1)Cc1ccccc1F	1%	11%	303%	?
CCc1nnc2n1N=C(c1ccc(-c3cc(Cl)ccc3Cl)o1)CS2	3%	24%	/	9.3µM*
COc1ccc(C(C)=O)cc1COC(=O)c1ccc(C)c(S(=O)(=O)N2CCOCC2)c1	-2%	-21%	9.3µM*	9.3µM*
Cc1ccccc1NC(=O)C(C)SCc1ccccc1 (centres undefined)	1%	7%	-7%	-18%
COc1ccc(-c2cn3cc(C(=O)NN)ccc3n2)cc1	-4%	33%	187%	4.7µM*
COc1nc(NC2CCCCC2)nc(NC(C)(C)C)n1	/	-16%	/	/
COCCn1c(C)cc(/C=N/NC(=O)c2cccnc2)c1C	1%	72%	49%	69%
Cc1ccc(C(c2nnnn2Cc2ccccc2)N2CC=C(c3ccc(F)cc3)CC2)cc1 (centres undefined)	-7%	-3%	?	35%
CCOC(=O)N1CCN(C(=O)c2ccc3c(c2)N(C)C(=O)/C(=C\c2ccc(OCC)c(OC)c2)S3)CC1	-5%	5%	1.2µM*	52%
Cc1sc(NC(=O)/C=C/c2ccc3c(c2)OCO3)nc1-c1ccccc1	21%	-1%	-12%	28%
SMILES	SARS PLP yeast	AMA1 RON2 block	Pf growth 48h	Pf growth 96h
CCOCCCn1c(C)nc2c(c1=O)c1nc3ccccc3nc1n2-c1ccc2c(c1)OCCO2	1%	3%	5.2µM*	?
O=C(NC1CCCCC1)C1CN(S(=O)(=O)c2ccccc2)CCN1S(=O)(=O)c1ccccc1 (centres undefined)	1%	-1%	-9%	12µM*
COCC(=O)N1CCC(n2nnc3cc(C(F)(F)F)ccc32)CC1	-1%	-2%	20%	5.2µM*
Cc1cccn2c(=O)c(C=C(C#N)C#N)c(N3CCN(C)CC3)nc12	-1%	0%	-3%	7.4µM*
C=CCOC(Cn1ccnc1)c1ccc(Cl)cc1Cl (centres undefined)	11%	-4%	4.1µM*	3.4µM*
CN(C)c1ccc(Cc2ccc(N(C)C)cc2)cc1	/	14µM*	/	/
CCCCn1nnnc1NCc1cc(Cl)c(OC)c(OC)c1	0%	14%	?	12%
O=[N+]([O-])c1ccccc1-c1cc(-c2ccccc2)cc(-c2ccccc2)[n+]1Cc1ccccc1Cl	-2%	-4%	0.93µM*	?
Nc1c(-c2cccs2)cnc2c(-c3ccc(F)cc3)cnn12	-3%	109%	162%	437%
CCc1nc(N2CCC(C)CC2)c2oc3ccccc3c2n1	0%	1%	?	-3%[5.75 µM]
CC(=O)c1c(C)[nH]c(C(=O)N2CCc3ccccc3C2)c1C	3%	-5%	8%	27%
CCOC(=O)c1nnn2c1nc(N1CCN(C)CC1)c1ccccc12	1%	-13%	-27%	?
CCCCCNC(=O)c1ccc2c(=O)n(CC3CCCO3)c(=O)[nH]c2c1 (centres undefined)	?	-1%	1.3µM*	9%
O=C([O-])c1ccc(-[n+]2c(-c3ccccc3)cc(-c3ccccc3)cc2-c2ccccc2)cc1	0%	-6%	?	?
CCN(CC)S(=O)(=O)c1ccc(N2CCOCC2)c(NC(=O)COc2ccccc2C#N)c1	0%	0%	12µM*	?
O=c1c2c3c(sc2n(CCN2CCCCC2)c(=O)n1Cc1ccco1)CCCCC3	0%	-3%	/	2.6µM*
O=C(c1cccnc1Nc1ccccc1F)N1CCOCC1	-1%	0%	4%	52%
O=C(CSc1n[nH]c(-c2cccnc2)n1)Nc1ccccc1	26%	-1%	-21%	?
CCOC(=O)C1=C(C)Nc2nnnn2C1c1ccc(OC)c(Br)c1 (centres undefined)	10%	-4%	?	12µM*
CCC(C)Oc1cccc(OCCCCN2C(=O)NC(C)(C)C2=O)c1 (centres undefined)	-5%	5%	-12%	/
CCOC(=O)C1C(=O)NC(N2CCOCC2)=NC1c1ccco1 (centres undefined)	1%	3%	-21%	14%
O=C(Nc1ccc(Cl)c(S(=O)(=O)N2CCOCC2)c1)c1ccc(Cl)nc1	2%	5%	?	7.4µM*
COc1ccc([C@@H]2CC(=O)c3c(O)cc(O[C@@H]4OC(CO[C@@H]5OC(C)[C@H](O)[C@H](O)C5O)[C@@H](O)[C@@H](O)C4O)cc3O2)cc1O (some centres undefined)	/	12%	6%	12%
C[C@H](NC(=O)[C@@H]1Cc2ccccc2CN1)C(=O)Nc1ccc2c(c1)OCO2	1%	32%	-10%	-8%

Source: PubChem BioAssay
